# Test results as given in PubChem BioAssay (NCI).
# Compounds without any hit were thinned out: in the full panel of roughly 79,000, 15% have a hit. A number with no mark means an inactive call. Calls of active or inactive are those of the source. Rule as the data show it: active = growth inhibition above about 70%; inactive = the rest.
# How the values were obtained:
# [1] = NCI Yeast Anticancer Drug Screen. Data for the rad50 strain (AID 155);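 also: 0% = growth of vehicle-only cultures of the same strain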; conditions: S. cerevisiae rad50 strain growth inhibition, stronger effect = higher value
# Procedure, shortened: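 A DNA repair-deficient yeast mutant serves as the test organism; compound-induced growth inhibition is calculated against vehicle-treated cells.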
# [2] = NCI Yeast Anticancer Drug Screen. Data for the mec2-1 strain (AID 157); conditions: S. cerevisiae mec2-1 strain, stronger effect = higher value
# Procedure, shortened: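 Growth inhibition is read against vehicle-treated controls after compound exposure of the mec2-1 yeast strain, which is defective in DNA damage repair or cell cycle control.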
# [3] = NCI Yeast Anticancer Drug Screen. Data for the sgs1 mgt1 strain (AID 161);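 also: 0% = growth of cultures given vehicle only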; conditions: S. cerevisiae sgs1 mgt1 strain, stronger effect = higher value
# Procedure, shortened: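 Yeast cells carrying a defined DNA-repair defect were exposed to test compounds. Growth inhibition was measured relative to vehicle-treated controls.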
# [4] = NCI Yeast Anticancer Drug Screen. Data for the cln2 rad14 strain (AID 165);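 also: 0% = growth equal to vehicle treated cultures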; conditions: S. cerevisiae cln2 rad14 strain, stronger effect = higher value
# Procedure, shortened: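 Growth inhibition, relative to vehicle-treated controls, is the read-out. The test organism is a yeast strain with defined genetic alterations, cln2 rad14.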
# [5] = NCI Yeast Anticancer Drug Screen. Data for the bub3 strain (AID 167); conditions: S. cerevisiae bub3 mutant strain, stronger effect = higher value
# Procedure, shortened: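 Inhibition values come from growth of compound-treated mutant yeast normalised to vehicle-treated controls.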
# [6] = NCI Yeast Anticancer Drug Screen. Data for the mlh1 rad18 strain (AID 175); conditions: S. cerevisiae mlh1 rad18 strain growth inhibition, stronger effect = higher value
# Procedure, shortened: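 Cells of a genetically altered yeast strain, deficient in DNA damage repair, were treated with compound. Their growth was then compared with that of vehicle-treated cultures to give inhibition.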
# [7] = at 5.0 µM (retest, dose inferred, filed as 0.5)
# [8] = at 50.0 µM (retest, dose inferred, filed as 5.0)
Structure (SMILES),"growth inhibition [1, 7] [%]","growth inhibition [1, 8]",growth inhibition ([1]; at 50.0 µM),"growth inhibition [2, 7] [%]","growth inhibition [2, 8]",growth inhibition ([2]; at 50.0 µM),"growth inhibition [3, 7] [%]","growth inhibition [3, 8]",growth inhibition ([3]; at 50.0 µM),"growth inhibition [4, 7] [%]","growth inhibition [4, 8]",growth inhibition ([4]; at 50.0 µM),"growth inhibition [5, 7] [%]","growth inhibition [5, 8]",growth inhibition ([5]; at 50.0 µM),"growth inhibition [6, 7] [%]","growth inhibition [6, 8]",growth inhibition ([6]; at 50.0 µM)
O=C1C(c2ccccc2)=[N+]([O-])c2ccccc21,2,39%,87.4% (active),1,98% (active),98% (active),-2,92% (active),98.2% (active),0,12%,73.5% (active),29,80% (active),99.2% (active),4,92% (active),76.3% (active)
CC#Cc1cc2c(cc1O)CC[C@@H]1[C@@H]2CC[C@]2(C)[C@@H](O)CC[C@@H]12,39,99% (active),84.7% (active),22,100% (active),90.3% (active),24,99% (active),88.5% (active),20,99% (active),72.4% (active),26,99% (active),87.7% (active),29,99% (active),93.3% (active)
COC(=O)Nc1nc2ccc(C(=O)c3ccccc3)cc2[nH]1,0,-9%,55%,3,-7%,46.9%,-1,-5%,43.8%,-1,-24%,45%,10,16%,71.5% (active),1,17%,67.5%
CCOC(=S)SCc1nc2ccccc2[nH]1,9,51%,87% (active),3,96% (active),80.7% (active),7,15%,82.6% (active),10,83% (active),69%,5,86% (active),76.8% (active),3,93% (active),89.2% (active)
Cc1ccc2c(c1)C1(C)C=C(CN3CCN(C)CC3)C(=O)CC1O2 (configuration not stated),16,97% (active),99.6% (active),20,99% (active),99.7% (active),22,99% (active),99.8% (active),-4,99% (active),99.6% (active),-3,99% (active),99.7% (active),11,99% (active),99.5% (active)
COc1ccc2nc3cc([N+](=O)[O-])ccc3c(NNc3ccc([N+](=O)[O-])cc3)c2c1,2,2%,58%,2,-4%,36.9%,3,-4%,65%,-5,-15%,30.9%,2,-5%,55.2%,5,0%,66.2%
O=C(CC1(O)C(=O)Nc2c(Cl)ccc(Cl)c21)c1ccc(Cl)cc1Cl (configuration not stated),25,25%,91.6% (active),13,13%,90.7% (active),18,18%,90.8% (active),-6,-6%,91.3% (active),-2,-2%,93.7% (active),19,19%,92.2% (active)
COC(=O)c1n[nH]c(C)c1N=NN1CCC(C(N)=O)CC1,30,98% (active),98.3% (active),-8,99% (active),99.2% (active),-13,99% (active),98.8% (active),-1,99% (active),97.8% (active),-5,98% (active),98.2% (active),36,99% (active),99.2% (active)
Nc1ccc(/C=C/c2ccccc2)cc1,3,61%,87.5% (active),-9,33%,80.3% (active),-2,47%,81.5% (active),-10,45%,82.8% (active),-2,44%,95.5% (active),3,73% (active),94% (active)
